Activity calls are given as the source filed them. Rule for the calls: active = hit-call score of the fitted dose curve at least 0.9, where 1 is the maximum; inactive = score below 0.9.

CYP2B6, CYP2B6 (gene 1555), sequence (P20813 whole entry, looked up): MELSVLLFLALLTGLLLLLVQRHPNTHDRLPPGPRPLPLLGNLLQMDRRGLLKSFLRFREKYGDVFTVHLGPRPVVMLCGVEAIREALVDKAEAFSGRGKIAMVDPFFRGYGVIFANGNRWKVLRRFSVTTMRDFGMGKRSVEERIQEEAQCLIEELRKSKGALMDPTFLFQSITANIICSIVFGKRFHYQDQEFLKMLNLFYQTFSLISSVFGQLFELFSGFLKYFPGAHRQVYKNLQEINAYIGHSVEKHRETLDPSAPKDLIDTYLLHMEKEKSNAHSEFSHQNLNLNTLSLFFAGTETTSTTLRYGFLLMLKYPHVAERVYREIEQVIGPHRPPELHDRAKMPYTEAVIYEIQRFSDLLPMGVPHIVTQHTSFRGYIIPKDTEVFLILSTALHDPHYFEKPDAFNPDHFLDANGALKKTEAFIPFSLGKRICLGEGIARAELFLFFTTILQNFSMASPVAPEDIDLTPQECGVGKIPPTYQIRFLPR

The experiment deals with CYP2B6, CYP2B6 (gene 1555) (UniProt P20813). Nature of the experiment: ERF_FR_ADME_hCYP2B6: Eurofins (ERF) CYP450-related Enzyme Activity (ADME) LeadHunter Assay for CYP2B6. The protocol:
ERF_FR_ADME_hCYP2B6 is a biochemical, single-readout assay that uses extracted gene-proteins in a cell-free assay. Measurements were taken 0.5 hour after chemical dosing in a 96-well plate. See CYP2B6 inhibition (recombinant, EFC substrate).ERF_FR_ADME_hCYP2B6 is an assay component calculated from the ERF_FR_ADME_hCYP2B6 assay. It is designed to measure enzyme activity using a type of enzyme reporter as detected by fluorescence intensity of HFC with fluorimetry technology.Data from the assay component ERF_FR_ADME_hCYP2B6 was analyzed at the assay endpoint, ERF_FR_ADME_hCYP2B6, in the positive analysis fitting direction relative to acetonitrile as the negative control and baseline of activity. Using a type of enzyme reporter, loss-of-signal activity can be used to understand changes in enzymatic activity as they relate to gene CYP2B6. To generalize the intended target to other relatable targets, this assay endpoint is annotated to the cyp intended target family, where the subfamily is steroidogenesis-related.
[…] are incubated for 15 minutes at 37 C with Bupropion as substrate and Clopidogrel as control inhibitor. Test Sample Requirements: Minimum for 1) Screen: 25 ul of 10 mM stock -OR- 1 mg (pre-weighed) for 10 uM final testing. 2) Dose Response: 60 ul of 10 mM stock -OR- 1 mg (pre-weighed). uM.
Regarding `O=C(/C=C/c1ccc(O)cc1)CC(=O)/C=C/c1ccc(O)cc1`, the AC50 was 1.27 µM (active).

Source of the values: PubChem BioAssay AID2284057 (EPA ToxCast).
